Data as given in the supplement of paper PMC6555819.

Tests used:
Experiment in all cases: PBM binding z-score (relative to random genomic background probes); higher = stronger binding; sequences stand for … in GC…GCGATTGACAGCGTAGAATGAAGG
[1] = system: PPARg:RXRa DBDmut IVT, anti-RXR (DBD mutation: RXRa K156A/R161A, NR concentration 270 nM, RXRa partner concentration 90 nM)
Method in brief: (§1)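 Binding z-scores take random background probes as their reference. They come from custom Agilent 4×180K protein-binding microarrays incubated 1 h with ligand-free nuclear receptor dimers, with antibodies against each partner (one per run) detecting binding. Scanned fluorescence was regression-normalized.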

[2] = system: PPARg:RXRa IVT, anti-PPARg (NR concentration 270 nM, RXRa partner concentration 90 nM)
Method in brief: as §1

[3] = system: PPARg DBDmut:RXRa IVT, anti-PPARg (DBD mutation: PPARg1 K132A/R137A, NR concentration 270 nM, RXRa partner concentration 90 nM)
Method in brief: as §1

[4] = system: PPARg DBDmut IVT, anti-PPARg (DBD mutation: PPARg1 K132A/R137A, NR concentration 270 nM)
Method in brief: as §1

[5] = system: PPARg homodimer (NR concentration 180 nM)
Method in brief: as §1

[6] = system: PXR:RXRa (NR concentration 270 nM, RXRa partner concentration 90 nM)
Method in brief: as §1

[7] = system: PXR homodimer (NR concentration 270 nM)
Method in brief: as §1

[8] = system: RARa:RXR (NR concentration 270 nM, RXRa partner concentration 90 nM)
Method in brief: as §1

[9] = system: RARa homodimer (NR concentration 270 nM)
Method in brief: as §1

[10] = system: RARb:RXRa (NR concentration 270 nM, RXRa partner concentration 90 nM)
Method in brief: as §1

[11] = system: RARb homodimer (NR concentration 270 nM)
Method in brief: as §1

[12] = system: RARg:RXRa (NR concentration 270 nM, RXRa partner concentration 90 nM)
Method in brief: as §1

[13] = system: RARg homodimer (NR concentration 270 nM)
Method in brief: as §1

[14] = system: RXRa DBDmut IVT, anti-RXR (DBD mutation: RXRa K156A/R161A, NR concentration 90 nM)
Method in brief: as §1

[15] = system: RXRa homodimer (NR concentration 180 nM)
Method in brief: as §1

[16] = system: THRa:RXRa (NR concentration 90 nM, RXRa partner concentration 90 nM)
Method in brief: as §1

[17] = system: THRa homodimer (NR concentration 90 nM)
Method in brief: as §1

[18] = system: VDR homodimer (NR concentration 270 nM)
Method in brief: as §1

Sequence | PBM binding z-score [1] | PBM binding z-score [2] | PBM binding z-score [3] | PBM binding z-score [4] | PBM binding z-score [5] | PBM binding z-score [6] | PBM binding z-score [7] | PBM binding z-score [8] | PBM binding z-score [9] | PBM binding z-score [10] | PBM binding z-score [11] | PBM binding z-score [12] | PBM binding z-score [13] | PBM binding z-score [14] | PBM binding z-score [15] | PBM binding z-score [16] | PBM binding z-score [17] | PBM binding z-score [18]
ACTAGCAGGCTAAGTTTGGGTCACTCAAACAAAG | 0.316 | 0.557 | -0.411 | -0.519 | -0.136 | 0.49 | -0.438 | 1.31 | -0.552 | 1.17 | 1.72 | 0.94 | 0.818 | -0.349 | 0.549 | 2.37 | 0.936 | -0.0144
CCTACTGGGCCAAAGGTCAATGATTCCAATGCTC | 5.3 | 6.73 | 1.6 | 1.78 | 4.39 | 4.46 | 0.657 | 5.75 | 1.53 | 4.5 | 4.35 | 5.54 | 4.85 | 0.831 | 5.74 | 3 | 0.607 | 1.25
GGGACGAGGGCAAAGTTGATAGCATCTGTCGACG | 2.42 | 3.76 | 0.246 | 0.748 | 1.07 | 1.44 | 0.491 | 1.48 | 0.362 | 2.46 | 1.44 | 2.17 | 1.98 | 2.35 | 1.9 | 1.52 | 0.0608 | 1.85
TTAGCAAGGTGAAGGTCGTTGATCCCTCTGTAGA | 0.732 | 2.79 | -0.57 | -0.963 | 0.358 | 1.19 | -0.023 | 1.51 | -0.525 | 2.03 | 1.68 | 1.09 | 1.04 | -0.172 | 1.53 | 2.03 | 0.432 | 0.356
TCATATAGGTAAAGGTGAAGGTCGAACGATATGA | 4.25 | 4.21 | 1.49 | 1.44 | 1.37 | 1.57 | 0.53 | 2 | 0.708 | 2.45 | 2.28 | 2.15 | 2.07 | 0.787 | 2.51 | 1.82 | 0.00279 | 0.402
TCGAGTAGGTTAGTGGGGGCATTCAGCCAACATA | 3.24 | 4.33 | 4.17 | 4.96 | 1.66 | 2.68 | 1.78 | 1.76 | 0.673 | 1.39 | 1.75 | 1.55 | 1.14 | 1.36 | 1.34 | 2.29 | 1.16 | 3.31
CAAACTAGGTCACCGGAAGGTCAAAGTCCGCATG | 8.69 | 8.91 | 2.7 | 2.01 | 6.37 | 5.88 | 1.99 | 6.98 | 2.38 | 5.37 | 5.88 | 8.43 | 7.82 | 2.05 | 6.69 | 4.6 | 2.95 | 3.43
AGGCAAAGTTCACTAGGTAACGTAAGATTCAGCT | 2.96 | 4.77 | 1.25 | 1.49 | 3.61 | 4.02 | 2.73 | 2.94 | 1.73 | 4.61 | 3.64 | 4.78 | 5.51 | 4.22 | 3.75 | 2.15 | 0.37 | 4.15
